Data: PubChem BioAssay (NCI)
About 79,000 compounds went through this panel and 15% of them were active in at least one assay; those are over-represented in the sample as a whole. A number with no mark means an inactive call. The source made the active and inactive calls. Cut-off read from the data, not from the text of the source: active = growth inhibition above about 70%; inactive = the rest.

Test: NCI Yeast Anticancer Drug Screen. Data for the sgs1 mgt1 strain (AID 161);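 note: 0% = growth of cultures given vehicle only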
Settings: S. cerevisiae sgs1 mgt1 strain, at 5.0 µM (retest, dose inferred, filed as 0.5), hits give high values
Summary of the method: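 Inhibition of yeast growth, normalised to vehicle-treated controls, is reported for a strain bearing genetic alterations in DNA damage repair.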

Row | SMILES | growth inhibition
1 | Cc1ccc(-n2c(CSc3ccc(Cl)cc3)nnc2SCc2nc3ccccc3[nH]2)cc1 | -28%
2 | CC(=O)Nc1cccc(C(=O)O)c1 | -5%
3 | COc1ccc2c(c1)CCCN2CCCCCCCCCN1CCCCC1 | 45%
4 | CN(C)C(=O)/N=c1\ss/c(=N\C(=S)N(C)C)n1-c1ccccc1 | 4%
5 | Clc1ccc(-c2nnc(-c3ccccn3)o2)c(Cl)c1 | 0%
6 | CC(O)CC(O)CC1CCCO1 (stereo not drawn) | 1%
7 | CC[C@]1(O)C[C@H]2[C@@H]3CCc4cc(OC)ccc4[C@H]3CC[C@]2(C)[C@H]1O | -4%
8 | CCCCCCCCCCCCCCCCCCOS(=O)(=O)O (tested in a mixture with another compound) | -12%
9 | C/C(=N\NC(=S)N1CCCC1)c1nc2ncccc2[nH]1 | -2%
10 | CC(C)(C)C1=NN=C2c3ccccc3C(=O)C21 (stereo not drawn) | -1%
11 | O=C(O)c1ccc(N=CC2CO2)cc1 (stereo not drawn) | 13%
12 | CCC1(C)C(C#N)(C#N)C1(C#N)C#N | -36%
13 | COc1ccc(N(C)Sc2ccccc2)cc1 | -14%
14 | C/C(CCn1[nH]c(=O)ccc1=O)=N\NS(=O)(=O)c1ccc(C)cc1 | 0%
15 | CCC[n+]1ccc(/C=N\NC(N)=S)c2ccccc21 | 21%
16 | O=S1CCS(=O)C1c1ccccc1 (stereo not drawn) | -5%
17 | NC(=O)c1c(Cl)nc2n1CCS2 | -2%
18 | CC(C)S(=O)(=O)ON1C(=O)c2ccc(N(C)C)cc2C1=O | 16%
19 | C=Cc1cc(=O)oc2cc(OC)ccc12 | 22%
20 | O=[N+]([O-])c1cc(Cl)cc2c1nc(NCCO)c1ccccc12 | 63%

Row | SMILES | growth inhibition
21 | c1ccc2nc3ccccc3nc2c1 | -5%
22 | Cc1cc(O)ccc1SC#N | -13%
23 | CC1=C(C(=O)NCc2ccccc2)C(c2ccccc2O)C(C(=O)NCc2ccccc2)=C(C)N1 | 17%
24 | Cc1occc1C(=S)Nc1ccc(Cl)c(COC(C)(C)C)c1 | 17%
25 | CCN(CC)CCOc1c(I)cc(I)cc1I | 12%
26 | CCc1c(C(=O)OC)c(C(=O)OC)c(-c2ccccc2)n1CCn1c(CC)c(C(=O)OC)c(C(=O)OC)c1-c1ccccc1 | -2%
27 | O=C1/C(=C/c2ccc(Cl)cc2)CSC/C1=C\c1ccc(Cl)cc1 | 19%
28 | COc1ccc(C2COc3cc(O)c(O)cc3C2)cc1OC (stereo not drawn) | 7%
29 | O=C1c2ccccc2C(=O)c2c1cc(O)c(O)c2O | 23%
30 | COc1cc[c]([Sn]([O][Sn]([Cl])([c]2ccc(OC)cc2)[c]2ccc(OC)cc2)[c]2ccc(OC)cc2)cc1 | 58%
31 | O=C(N/C(=C\c1ccc(/C=C(\NC(=O)c2ccccc2)c2nc3ccccc3s2)cc1)c1nc2ccccc2s1)c1ccccc1 | 42%
32 | Cn1c(=O)cc[nH]c1=O | 0%
33 | CCOC(=O)C1=C(c2ccccc2)SC(c2ccccc2)N(C(C)C)C1=O (stereo not drawn) | 15%
34 | S=C1NC2=C(CSC/C2=C\c2cccc(Br)c2)C(c2cccc(Br)c2)N1 (stereo not drawn) | -1%
35 | c1ccc2[nH]c(CN(CCN(Cc3nc4ccccc4[nH]3)Cc3nc4ccccc4[nH]3)Cc3nc4ccccc4[nH]3)nc2c1 | 99% (active)
36 | O=[N+]([O-])c1ccc(NC(=S)N/N=C(\c2ccccc2)c2ccccn2)cc1 | -19%
37 | O=C(NCCl)Nc1ccccc1 | 8%
38 | O=Cc1[nH]c(=S)[nH]c(=O)c1CCCc1ccccc1 | 15%
39 | CCCC/C=C(/CCCCOCOCCOC)[Si](C)(C)C | -1%

Same assay, conditions: S. cerevisiae sgs1 mgt1 strain, at 50.0 µM (retest, dose inferred, filed as 5.0), hits give high values

Row | SMILES | growth inhibition
40 | Cc1ccc(-n2c(CSc3ccc(Cl)cc3)nnc2SCc2nc3ccccc3[nH]2)cc1 | 7%
41 | CC(=O)Nc1cccc(C(=O)O)c1 | 1%
42 | COc1ccc2c(c1)CCCN2CCCCCCCCCN1CCCCC1 | 81% (active)
43 | CN(C)C(=O)/N=c1\ss/c(=N\C(=S)N(C)C)n1-c1ccccc1 | 95% (active)
44 | Clc1ccc(-c2nnc(-c3ccccn3)o2)c(Cl)c1 | 99% (active)
45 | CC(O)CC(O)CC1CCCO1 (stereo not drawn) | 4%
46 | CC[C@]1(O)C[C@H]2[C@@H]3CCc4cc(OC)ccc4[C@H]3CC[C@]2(C)[C@H]1O | 98% (active)
47 | CCCCCCCCCCCCCCCCCCOS(=O)(=O)O (tested in a mixture with another compound) | 60%
48 | C/C(=N\NC(=S)N1CCCC1)c1nc2ncccc2[nH]1 | 95% (active)
49 | CC(C)(C)C1=NN=C2c3ccccc3C(=O)C21 (stereo not drawn) | 60%
50 | O=C(O)c1ccc(N=CC2CO2)cc1 (stereo not drawn) | 10%
51 | CCC1(C)C(C#N)(C#N)C1(C#N)C#N | 66%
52 | COc1ccc(N(C)Sc2ccccc2)cc1 | 24%
53 | C/C(CCn1[nH]c(=O)ccc1=O)=N\NS(=O)(=O)c1ccc(C)cc1 | -11%
54 | CCC[n+]1ccc(/C=N\NC(N)=S)c2ccccc21 | 38%
55 | O=S1CCS(=O)C1c1ccccc1 (stereo not drawn) | 33%
56 | NC(=O)c1c(Cl)nc2n1CCS2 | 1%
57 | CC(C)S(=O)(=O)ON1C(=O)c2ccc(N(C)C)cc2C1=O | 34%
58 | C=Cc1cc(=O)oc2cc(OC)ccc12 | 98% (active)
59 | O=[N+]([O-])c1cc(Cl)cc2c1nc(NCCO)c1ccccc12 | 93% (active)

Row | SMILES | growth inhibition
60 | c1ccc2nc3ccccc3nc2c1 | 16%
61 | Cc1cc(O)ccc1SC#N | 28%
62 | CC1=C(C(=O)NCc2ccccc2)C(c2ccccc2O)C(C(=O)NCc2ccccc2)=C(C)N1 | 17%
63 | Cc1occc1C(=S)Nc1ccc(Cl)c(COC(C)(C)C)c1 | 84% (active)
64 | CCN(CC)CCOc1c(I)cc(I)cc1I | 99% (active)
65 | CCc1c(C(=O)OC)c(C(=O)OC)c(-c2ccccc2)n1CCn1c(CC)c(C(=O)OC)c(C(=O)OC)c1-c1ccccc1 | 74% (active)
66 | O=C1/C(=C/c2ccc(Cl)cc2)CSC/C1=C\c1ccc(Cl)cc1 | 53%
67 | COc1ccc(C2COc3cc(O)c(O)cc3C2)cc1OC (stereo not drawn) | 69%
68 | O=C1c2ccccc2C(=O)c2c1cc(O)c(O)c2O | 95% (active)
69 | COc1cc[c]([Sn]([O][Sn]([Cl])([c]2ccc(OC)cc2)[c]2ccc(OC)cc2)[c]2ccc(OC)cc2)cc1 | 98% (active)
70 | O=C(N/C(=C\c1ccc(/C=C(\NC(=O)c2ccccc2)c2nc3ccccc3s2)cc1)c1nc2ccccc2s1)c1ccccc1 | 42%
71 | Cn1c(=O)cc[nH]c1=O | 2%
72 | CCOC(=O)C1=C(c2ccccc2)SC(c2ccccc2)N(C(C)C)C1=O (stereo not drawn) | 81% (active)
73 | S=C1NC2=C(CSC/C2=C\c2cccc(Br)c2)C(c2cccc(Br)c2)N1 (stereo not drawn) | 98% (active)
74 | c1ccc2[nH]c(CN(CCN(Cc3nc4ccccc4[nH]3)Cc3nc4ccccc4[nH]3)Cc3nc4ccccc4[nH]3)nc2c1 | 96% (active)
75 | O=[N+]([O-])c1ccc(NC(=S)N/N=C(\c2ccccc2)c2ccccn2)cc1 | 87% (active)
76 | O=C(NCCl)Nc1ccccc1 | 86% (active)
77 | O=Cc1[nH]c(=S)[nH]c(=O)c1CCCc1ccccc1 | 97% (active)
78 | CCCC/C=C(/CCCCOCOCCOC)[Si](C)(C)C | 6%
